Here are results for five compounds from PubChem BioAssay AID624291 (National Center for Advancing Translational Sciences (NCATS), 2012).

About 220 (0.063%) of roughly 350,000 compounds were called active. Entries that show only a call come without a potency. Inconclusive results (about 4%) are left out. The call rests on the fitted dose curve; in most records, active means well fitted activation curve with a large enough effect; inconclusive means small, poorly fitted or top-dose-only effect; inactive means no such curve, though single readings can be large or run the other way. This excerpt belongs to a sample that is enriched for actives.
Potency means the concentration at half of the fitted maximal effect.

The nature of this test: qHTS for Activators of Integrin-Mediated Alleviation for Muscular Dystrophy. Further: nearly all actives have a fitted effect of over 60% in size. To be noted: alpha7betagal myoblasts, beta-gal FDG fluorescence, 48 h; series mostly up to 38.3 µM. From the text:
Integrins are a diverse family of transmembrane cell surface receptors that mediate interactions between cells and the extracellular matrix. These heterodimeric proteins are composed of alpha and beta subunits and the a7b1 interacts with laminin in the extracellular matrix and actin of the cell cytoskeleton. Both chains contribute to ligand binding, but the alpha chain mediates the specificity of the interaction. The alpha7beta1 integrin is a major laminin receptor in skeletal, cardiac and vascular smooth muscle. Mutations in the alpha7 integrin gene are responsible for muscular dystrophy in both humans and mice. The alpha7beta1 integrin is also a major modifier of muscle disease progression in various muscle diseases including Duchenne muscular dystrophy, Fukuyama muscular dystrophy and merosin deficient congenital muscular dystrophy type 1A. […] Transcriptional regulation of the alpha7 integrin gene is poorly understood and probably involves multiple transcription factors. The goal of identifying small molecules that enhance alpha7 integrin expression is two-fold: firstly, such molecules would help us gain insight into the complex transcriptional control of alpha7 integrin. It is known that alpha7 integrin expression is tightly controlled during various stages of development, disease and in response to external stimuli. The second goal of the project is to translate the above finding into a therapeutic strategy for muscular dystrophy. […] Thus this project aims to discover small molecule probes that would not only help in gaining a better understanding of the complex regulatory mechanism of alpha7 integrin expression, but also lead to development of pharmacological agents to fight muscular dystrophy. NIH Chemical Genomics Center [NCGC] NIH Molecular Libraries Probe Centers Network [MLPCN] MLPCN Grant: NS058429 Assay Submitter (PI): Dean Burkin, University of Nevada School of Medicine
A total of 250 alpha7betagal+/- myoblasts at passage 13 were dispensed using a mulitdrop from Thermo into black low base tissue culture treated microclear aurora plates in 6 ul media containing DMEM without phenol, 5% FBS, 1x GluMax and 1x Penicillin/Streptomycin. The plates were incubated 16-24 hr at 37C, 5% CO2, 95% humidity covered with low evaporation stainless steel lids from Kalypsys. Compounds were then dispensed using a Kalypsys pintool to deliver 23 nl/well compounds in DMSO (diluted into 6 uL resulting in a 1:260 dilution of compound). The control compound used was the cdk2 inhibitor SU9516 from Tocirs (found in the initial LOPAC screen). The plates were incubated for 48 hours at 37C, 5% CO2, 95% humidity using the same stainless steel lids. After incubation with compound, 5 ul of the media was aspirated using the Kalypsys washer/dispenser and 3 ul of the Mammalian Protein Extraction Reagent (MPER) lysis buffer (Thermo Fisher) was added. The plates were spun at 2000 rpms to remove bubbles and an initial capture was acquired on the Viewlux (Perkin Elmer) with exciation at 480 nm and emission at 540 nm for 25 seconds to omit any auto fluorescent compounds. The plates were then incubated for 10 minutes at room temperature. […] The plates were again read on the Viewlux with exciation at 480 nm and emission at 540 nm for 25 seconds.
(In general: In qHTS, concentration-response curves come from the screen itself.)
As for `O=Cc1cn(Cc2ccc(F)cc2Cl)c2ccccc12`, the Potency is 15.8 µM (active).
The result for `CCOC(=O)c1cccc(C2=C(CNC(=O)c3ccncc3)[C@H]3CC[C@@H](C2)N3Cc2ccccc2)c1` reads “inactive”; that for `O=c1[nH]c(=S)[nH]c(O)c1/C=C1\C=Nc2ccccc21`, “inactive”.
Regarding `Cc1ccc(Oc2cnn(-c3ccccc3)c(=O)c2Br)cc1`, the Potency result is “inactive”.
As for `CC(=O)c1ccc(S(=O)(=O)N2CCN(c3nc4c(C)c(C)ccc4cc3C#N)CC2)cc1`, the Potency entry was “inactive”.
